Drawing on PubChem BioAssay (NCI), this text covers growth for nine compounds.

Structures are written as SMILES. This is part of a sample that, as a whole, favours compounds with a hit. Of some 83,000 tested, about 20% had one in any assay.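 Percent growth is the endpoint: 0 to 100 indicates growth inhibition (40 means 60% inhibition), 0 means no net growth, and negative values indicate cell death.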 A number with no mark means an inactive call. Activity calls are given as the source filed them. The calls were made as follows: active = growth percent below 10; inactive = the rest.

Test systems include HCT-15 colon; HT29 colon; SNB-75 CNS; SNB-19 CNS; U251 CNS; PC-3 prostate; SK-MEL-5 melanoma; UACC-62 melanoma; LOX IMVI melanoma; SK-MEL-28 melanoma; SK-MEL-2 melanoma; SN12C renal; UO-31 renal; TK-10 renal; ACHN renal; CAKI-1 renal; CCRF-CEM leukemia; MOLT-4 leukemia; EKVX NSCLC; A498 renal.
Holding throughout (assay): NCI-60 one-dose screen, 48 h (100 = growth as untreated, 0 = no growth, -100 = all killed)
Conditions in all cases: 10 µM unless noted

Turning to `COc1cc2nc(-c3ccc(C(F)(F)F)cc3)cc(OCCCN3CCCC3)c2cc1OC`, the growth in the experiment on HCT-15 colon is 13.1%; with HT29 colon, 20.9%; in the experiment on SNB-75 CNS, -19% (active); in the experiment with SNB-19 CNS, 67.5%; in the experiment on U251 CNS, 50.6%; in the experiment with PC-3 prostate it was 41.7%. The growth in the experiment on SK-MEL-5 melanoma was -18.2% (active); in the experiment with UACC-62 melanoma it was -25% (active); in the experiment with LOX IMVI melanoma it was -53.1% (active); in the experiment with SK-MEL-28 melanoma, 71.9%; in the experiment with SK-MEL-2 melanoma, 49.3%; in the experiment with SN12C renal it was 44.5%. Further, the growth was 31.5% in the experiment with UO-31 renal; 100% in the experiment on TK-10 renal; 39.1% with ACHN renal; -7.36% (active) with CAKI-1 renal; 38.5% with CCRF-CEM leukemia; 46.2% in the experiment with MOLT-4 leukemia.
As to `CN1CCN(C(=O)[C@]23CCC(C)(C)C[C@H]2C2=CC[C@@H]4[C@@]5(C)C/C(=C/c6cccnc6)C(=O)C(C)(C)[C@@H]5CC[C@@]4(C)[C@]2(C)CC3)CC1`, the growth in the experiment with HCT-15 colon was 41.4%; in the experiment with HT29 colon, 33.1%; in the experiment on SNB-75 CNS, 82.1%; in the experiment with SNB-19 CNS it was 65.4%; with U251 CNS, 44.7%; in the experiment on PC-3 prostate, 19.1%. Besides, the growth with SK-MEL-5 melanoma was 49.8%; in the experiment with UACC-62 melanoma it was 52.8%; in the experiment with LOX IMVI melanoma, 68.5%; in the experiment with SK-MEL-28 melanoma, 77.9%; in the experiment with SK-MEL-2 melanoma, 81.5%; in the experiment with SN12C renal, 57.8%. The growth in the experiment with UO-31 renal is 38.6%; with TK-10 renal it was 89.5%; with ACHN renal, 66%; in the experiment on CAKI-1 renal, 66.6%; in the experiment on CCRF-CEM leukemia, 33.3%; in the experiment with MOLT-4 leukemia it was 20.5%.
As for `COc1ccc(N2CCN(c3ccc(NC4=C(Cl)C(=O)c5ncccc5C4=O)cc3)CC2)cc1`, the growth in the experiment on HCT-15 colon is 40.9%; in the experiment with HT29 colon, 49.9%; in the experiment on SNB-75 CNS, 52.8%; in the experiment with SNB-19 CNS, 29.4%; in the experiment on U251 CNS, 26.7%; in the experiment with PC-3 prostate it was 53%. Also, the growth was 50.5% in the experiment with SK-MEL-5 melanoma; 34.1% with UACC-62 melanoma; 35.3% in the experiment on LOX IMVI melanoma; 71.8% in the experiment with SK-MEL-2 melanoma; 78.8% in the experiment with EKVX NSCLC; 45.5% with SN12C renal. The growth with UO-31 renal is 46.2%; in the experiment on TK-10 renal, 74.8%; in the experiment on ACHN renal, 67.3%; in the experiment on CAKI-1 renal, 61.1%; in the experiment with CCRF-CEM leukemia, 24.6%; in the experiment on MOLT-4 leukemia it was 53.3%.
Consider `COc1ccc(C(=O)c2cc(C)c(OC)c(C)c2)c(OC)c1NC(C)=O`, for which the growth was 16.3% in the experiment on HCT-15 colon; 3.24% (active) in the experiment with HT29 colon; 56.2% in the experiment on SNB-75 CNS; 22.9% in the experiment on SNB-19 CNS; 21.4% in the experiment with U251 CNS; 20.9% in the experiment with PC-3 prostate. The growth was 20.6% in the experiment on SK-MEL-5 melanoma; 31.6% in the experiment on UACC-62 melanoma; 32% with LOX IMVI melanoma; 49.5% in the experiment on SK-MEL-28 melanoma; 26% in the experiment with SK-MEL-2 melanoma; 34.8% with SN12C renal. Besides, the growth in the experiment on UO-31 renal was 40%; with TK-10 renal it was 51.9%; in the experiment on ACHN renal, 24.9%; with CAKI-1 renal it was 42.4%; in the experiment with CCRF-CEM leukemia, 20.8%; in the experiment on MOLT-4 leukemia, 38.7%.
For `COc1cc(/C(C)=C(\c2ccc(Cl)cc2)c2ccc(OCCN(C)C)cc2)ccc1F`, the growth in the experiment on HCT-15 colon is 18.1%; in the experiment with HT29 colon, 5.91% (active); with SNB-75 CNS, 65.4%; with SNB-19 CNS, 87.7%; in the experiment on U251 CNS it was 44.3%; with PC-3 prostate it was 58.1%. In addition, the growth in the experiment with SK-MEL-5 melanoma was 44.2%; in the experiment with UACC-62 melanoma, 50.3%; in the experiment on LOX IMVI melanoma it was 38.3%; in the experiment with SK-MEL-2 melanoma, 104%; in the experiment with EKVX NSCLC, 81.2%; in the experiment on SN12C renal it was 73.8%. Further, the growth in the experiment on UO-31 renal is 47.5%; in the experiment on TK-10 renal, 72.1%; with ACHN renal, 87.4%; in the experiment on CAKI-1 renal it was 62.7%; in the experiment with CCRF-CEM leukemia, 49.5%; in the experiment with MOLT-4 leukemia it was 42.4%.
For the compound `O=[N+]([O-])CC(c1ccccc1F)c1c[nH]c2ccccc12` (configuration not stated), the growth with HCT-15 colon is 39.3%; with HT29 colon, 23.6%; in the experiment on SNB-75 CNS, 54.9%; in the experiment on SNB-19 CNS, 80.5%; in the experiment on U251 CNS it was 65.6%; with PC-3 prostate it was 87.5%. For the same compound, the growth in the experiment with SK-MEL-5 melanoma is 81.5%; in the experiment with UACC-62 melanoma, 53.4%; in the experiment with LOX IMVI melanoma, 61%; in the experiment with SK-MEL-28 melanoma, 78.2%; in the experiment on SK-MEL-2 melanoma, 57%; with SN12C renal, 88.6%. Further, the growth is 71.9% in the experiment with UO-31 renal; 96.8% in the experiment on TK-10 renal; 94.7% with ACHN renal; 59.2% with CAKI-1 renal; 69.7% in the experiment on CCRF-CEM leukemia; 59% in the experiment on MOLT-4 leukemia.
`CCN1Cc2nc3sc(C)c(C)c3c(=O)n2C=C1C`: the growth in the experiment with HCT-15 colon is 49.7%; in the experiment with HT29 colon it was 22.1%; in the experiment with SNB-75 CNS, 88%; in the experiment on SNB-19 CNS it was 49.4%; in the experiment on U251 CNS, 24.3%; in the experiment with PC-3 prostate, -6.34% (active). Moreover, the growth with SK-MEL-5 melanoma is 78.7%; in the experiment on UACC-62 melanoma it was 46.9%; in the experiment on LOX IMVI melanoma, 53.5%; with SK-MEL-2 melanoma it was 91.9%; in the experiment on EKVX NSCLC, 59.8%; with SN12C renal, 57.1%. The growth in the experiment on UO-31 renal was 34.4%; in the experiment on TK-10 renal it was 87.5%; in the experiment on ACHN renal it was 65.3%; with CAKI-1 renal it was 61.6%; in the experiment on A498 renal, 108%; in the experiment with MOLT-4 leukemia it was -3.45% (active).
On to `N#C/C(=C\c1ccc([N+](=O)[O-])s1)c1nc2cc(Cl)ccc2s1`, for which the growth is -45.9% (active) in the experiment with HCT-15 colon; 33.7% with HT29 colon; 49.7% with SNB-75 CNS; 12.8% in the experiment with SNB-19 CNS; 1.57% (active) in the experiment on U251 CNS; -0.522% (active) in the experiment on PC-3 prostate. Further, the growth with SK-MEL-5 melanoma was -94.4% (active); in the experiment with UACC-62 melanoma it was 19.5%; in the experiment on LOX IMVI melanoma, -29.2% (active); in the experiment with SK-MEL-28 melanoma it was 21.1%; in the experiment with SK-MEL-2 melanoma it was -19.6% (active); in the experiment with SN12C renal, -27.5% (active). Moreover, the growth in the experiment on TK-10 renal was 34.8%; with ACHN renal it was -46.6% (active); in the experiment on CAKI-1 renal, 43.3%; in the experiment with A498 renal, 114%; in the experiment on CCRF-CEM leukemia, 0.557% (active); in the experiment with MOLT-4 leukemia, 8.53% (active).
`CC(Oc1ccc(C(=O)O)cc1C(F)(F)F)c1ccc(Oc2ccccc2)cn1` (configuration not stated): the growth in the experiment on HCT-15 colon is 80.6%; in the experiment on HT29 colon it was 121%; in the experiment with SNB-75 CNS it was 90.1%; in the experiment with SNB-19 CNS it was 96.7%; in the experiment on U251 CNS, 94.4%; with PC-3 prostate, 108%. The growth in the experiment on SK-MEL-5 melanoma was 98.7%; in the experiment with UACC-62 melanoma it was 91.8%; in the experiment on LOX IMVI melanoma, 97%; in the experiment with SK-MEL-2 melanoma, 123%; in the experiment with EKVX NSCLC, 103%; in the experiment with SN12C renal, 98.3%. The growth in the experiment with UO-31 renal was 79.2%; in the experiment on TK-10 renal, 99.5%; in the experiment with ACHN renal, 104%; in the experiment on CAKI-1 renal, 95.9%; in the experiment on CCRF-CEM leukemia, 101%; in the experiment on MOLT-4 leukemia it was 106%.
